ASM inhibitor = inhibitors of human secretory acid sphingomyelinase | P17405 | placental ASM, HMU-PC fluorogenic substrate, 60 min | Potency, µM (top dose mostly 57.5 µM), for inactives: top-dose activity change, negative = inhibition, actives largely listed as inhibitors | actives 0.006% (n = 340,000); note: potency is the fitted concentration of half-maximal effect
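qHTS format. ASM enzyme prepared from human placenta hydrolyses the fluorogenic substrate HMU-PC0 (9 uM final) over 60 min at 37 °C after a 10 min compound preincubation.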
KCNH2 WT inh = KCNH2 (human, wildtype) channel inhibition. activity change, % at 1.84 µM. actives 0.37% (n = 340,000). AID 720551. Q12809. U2OS, BacMam KCNH2, thallium flux FluxOr; active compounds read low;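 active = maximum activity change below -70%; inconclusive = maximum activity change between -70% and -50%; inactive = maximum activity change above -50%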; note: % is set by controls: 0 for no effect and ±100 for the full control effect
Target sequence (Q12809 whole entry, looked up): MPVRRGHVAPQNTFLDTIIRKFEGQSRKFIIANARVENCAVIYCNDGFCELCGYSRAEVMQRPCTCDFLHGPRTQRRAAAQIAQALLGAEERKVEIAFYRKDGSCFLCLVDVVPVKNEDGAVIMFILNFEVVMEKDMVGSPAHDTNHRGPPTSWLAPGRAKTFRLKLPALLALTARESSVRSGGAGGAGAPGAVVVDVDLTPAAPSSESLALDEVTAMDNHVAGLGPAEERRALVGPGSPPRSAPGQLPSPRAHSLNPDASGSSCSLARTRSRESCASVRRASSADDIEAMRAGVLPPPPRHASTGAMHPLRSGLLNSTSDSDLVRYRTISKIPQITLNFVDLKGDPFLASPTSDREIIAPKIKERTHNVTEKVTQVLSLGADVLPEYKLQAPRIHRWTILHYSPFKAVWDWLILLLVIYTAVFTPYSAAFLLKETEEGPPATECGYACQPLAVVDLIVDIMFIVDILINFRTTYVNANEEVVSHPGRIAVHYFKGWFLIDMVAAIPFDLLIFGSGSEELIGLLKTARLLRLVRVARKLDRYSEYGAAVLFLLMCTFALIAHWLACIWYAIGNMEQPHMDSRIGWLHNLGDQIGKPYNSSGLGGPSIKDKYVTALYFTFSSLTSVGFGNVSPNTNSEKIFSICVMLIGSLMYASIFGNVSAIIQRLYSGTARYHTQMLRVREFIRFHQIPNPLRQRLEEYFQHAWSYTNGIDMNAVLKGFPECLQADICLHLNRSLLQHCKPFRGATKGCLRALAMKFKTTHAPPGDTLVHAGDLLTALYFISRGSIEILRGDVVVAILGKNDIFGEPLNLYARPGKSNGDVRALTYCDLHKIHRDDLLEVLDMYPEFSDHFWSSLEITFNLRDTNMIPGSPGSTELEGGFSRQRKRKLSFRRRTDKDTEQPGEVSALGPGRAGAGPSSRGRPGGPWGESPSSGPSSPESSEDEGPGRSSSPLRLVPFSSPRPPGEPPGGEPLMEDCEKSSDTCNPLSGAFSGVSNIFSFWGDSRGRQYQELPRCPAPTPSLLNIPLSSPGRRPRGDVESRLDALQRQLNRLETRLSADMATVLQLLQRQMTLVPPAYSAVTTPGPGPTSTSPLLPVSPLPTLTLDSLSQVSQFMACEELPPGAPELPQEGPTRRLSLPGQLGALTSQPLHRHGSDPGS
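U2OS cells were transduced with wild-type KCNH2 virus (2.03 x 10^8 / mL) for 4 h at room temperature, then cultured overnight at 37 C. Thallium flux was read with FluxOr dye. Rate constants were normalized to DMSO controls.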
p53 reactivation = restores transcriptional activity of mutant p53. actives 0.063% (n = 320,000). Potency, µM (top dose mostly 92.2 µM), for inactives: at the highest dose activity change, positive = activation, hits mostly activators. H1299 p53-A138V BP100-luciferase reporter, luminescence, 24 h; note: potency is the fitted concentration of half-maximal effect; % of control where 0% means no effect; nearly all actives have a fitted effect of over 45% in size
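H1299 (p53-null), stable ts p53-A138V + BP100-Luc; 1000 cells/well, Opti-MEM/10% FBS; cpd 4 pt, 1:5; 24 h, 37 deg C, 5% CO2; detection reagent 10 min RT; luminescence.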
MmCpn inh = M. maripaludis TRiC chaperonin inhibition; purified Mm-Cpn ATPase, ADP Transcreener TR-FRET; Potency, µM (highest dose often 76.9 µM), inactives show at the top dose activity, negative = inhibition, actives largely listed as inhibitors; actives 0.031% (n = 330,000); AID 504842; note: potency is the fitted concentration of half-maximal effect; % is set by controls: 0 for no effect and ±100 for the full control effect; nearly all actives have a fitted effect of over 80% in size
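Purified archaeal chaperonin (25 nM final) was preincubated with compound for 10 min at 37°C, then ATP (10 uM final) was added for 30 min at 37°C in Tris pH 7.4/KCl/MgCl2/DTT buffer. ADP was quantified by HTRF Transcreener TR-FRET.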
uPA generation = blocks generation of uPA at the cell surface; cell surface uPA generation assay, qHTS; Potency, µM (series often up to 38.3 µM), for the others: top-dose activity change, negative = inhibition, most hits filed as inhibitors; actives 0.31% (n = 330,000); active = well fitted inhibition curve with a large enough effect; inconclusive = small, poorly fitted or top-dose-only effect; inactive = no such curve, though single readings can be large or run the other way; tested in mouse RAW 264.7 cells; note: potency is the fitted concentration of half-maximal effect; % is set by controls: 0 for no effect and ±100 for the full control effect; nearly all actives have a fitted effect of over 55% in size
KCNH2 3.1 block = KCNH2 3.1 (human) potassium channel inhibition | actives 0.95% (n = 340,000) | activity change, % (tested at about 1.8 µM) | AID 720553 | U2OS KCNH2 3.1, thallium flux FluxOr; active compounds read low;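 active = maximum activity change below -70%; inconclusive = maximum activity change from -70% to -50%; inactive = maximum activity change above -50%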;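 note: thallium influx rate constant from kinetic fluorescence after stimulation buffer; % is set by controls: 0 for no effect and ±100 for the full control effect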
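Measured as rate of thallium-driven FluxOr signal in transduced U2OS cells carrying the 3.1 channel, read kinetically for 2 min upon stimulation; values are rate constants scaled to DMSO control wells.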
* marks the source's active call; other numbers are inactive results; i = inactive; ? = inconclusive; · = no result given; [ ] = dose if it differs, or a comment. In the library only some 1.4% were active in any assay of this set; here they are far more common. Unless noted, calls come from the whole dose curve; as a rule, active = well fitted curve in the direction sought with a large enough effect; inconclusive = small, poorly fitted or top-dose-only effect, or another doubt; inactive = no such curve, though single readings can be large; an effect the other way counts as inactive or inconclusive.

SMILES	ASM inhibitor	KCNH2 WT inh	p53 reactivation	MmCpn inh	uPA generation	KCNH2 3.1 block
O=C(Cn1cncn1)NCCC(c1ccccc1)c1ccccc1	-2%	-1	-2%	-3%	-1%	13
COc1ccc(CN2CCN(CC(=O)Nc3ccccc3C(=O)NC3CC3)CC2)cc1F	6%	-93*	-3%	-1%	-8%	-104*
COc1ccc2c(CC(=O)NC(Cc3ccc(Cl)cc3)C(=O)O)cc(=O)oc2c1C (stereo not given)	8%	8	-8%	-2%	-3%	2
Nc1nc(N)c2[nH]c(=S)[nH]c2n1	8%	0	·	·	-5%	-1
CCCc1ncc(C(O)c2ccccc2OC)n1C (stereo not given)	3%	-201*	1%	2%	0%	7
CC1=Nc2ccc(Br)cc2C(c2ccccc2)N1CC(=O)NN (stereo not given)	2%	1	8%	1%	12%	2
COCCn1c(C)cc(C(=O)COC(=O)c2ccccc2Br)c1C	-1%	-3	-4%	1%	2.5µM*	-10
Cc1c(C(=O)N2CCN(c3ccc(F)cc3)CC2)sc2ncnc(N3CCN(c4ccccn4)CC3)c12	?	3	-3%	-26%	-2%	-76*
COCCOCC(=O)Nc1ccc(S(=O)(=O)Nc2cc(C)nc(C)n2)cc1	7%	-108*	·	2%	-19%	12
Cc1nn(-c2nc3ccccc3[nH]2)c(=O)c2ccccc12	35%	-8	-9%	-5%	-18%	2
CC12CN3CC(C)(CN(C1)C3c1ccccc1F)C2 (stereo not given)	-2%	1	-2%	1%	-5%	-99*
COc1ccc([C@H]2N[C@]3(CCCN(Cc4ccc(Br)cc4)C3=O)[C@H]3C(=O)N(C)C(=O)[C@@H]23)cc1	·	-3	·	·	·	-1
CCOC(=O)C1CCN(C(=O)c2ccc(N(C)S(C)(=O)=O)cc2)CC1	1%	-14	0%	2%	2%	-19
COc1ccccc1/C=C(/NC(=O)c1ccccc1)C(=O)NCCN1CCOCC1	1%	-6	-4%	1%	-5%	7
CC(C)COc1cccc(C(=O)Nc2ccc(N3CCOCC3)cc2N2CCOCC2)c1	-7%	-13	4%	-1%	-1%	-18
O=C(Cc1cccc(NC(=O)C2CCN(S(=O)(=O)c3cccc([N+](=O)[O-])c3)CC2)c1)Nc1cccc(C(=O)N2CCCCC2)c1	-3%	-5	·	·	5%	-1
COc1ccccc1S(=O)(=O)N(C)C[C@H]1OCc2cnnn2CCCC(=O)N([C@H](C)CO)C[C@H]1C	·	-27	·	·	·	-1
COc1ccc(CNCCC(c2ccc(OC(C)C)cc2)c2ccccc2OC)cc1OC (stereo not given)	-2%	-45	-1%	?	-20%	-82*
COc1cccc(/C(C)=N/NC(=O)c2cc(-c3cccnc3)nc3ccccc23)c1	-8%	13	5%	0%	7%	3
COc1ccc(S(=O)(=O)Nc2cc3c4c(c2)CC(=O)N4CCC3)cc1OC	·	-1	·	·	·	-9
Cc1c(NC(=O)Nc2cccc(Cl)c2)c(=O)n(-c2ccccc2)n1C	-1%	13	1%	0%	·	-4
CCOc1ccc(CN2CCN(CCCc3ccccc3)CC2CCO)cc1 (stereo not given)	-4%	-82*	-6%	-3%	-7%	-8
CC(C)CCc1noc(CN(CC2CCC2)CC2CCCO2)n1 (stereo not given)	0%	-11	5%	1%	2%	-72*
Cc1cc(Br)ccc1NC(=O)CN(C)C(=O)CN1C(=O)NC(C)(C2CC2)C1=O (stereo not given)	7%	1	4%	0%	-29%	-1
COc1ccc(NS(=O)(=O)c2cccc(C(=O)NCC(c3ccccc3)N(C)C)c2)cc1 (stereo not given)	·	2	-5%	1%	-6%	1
SMILES	ASM inhibitor	KCNH2 WT inh	p53 reactivation	MmCpn inh	uPA generation	KCNH2 3.1 block
NC(=O)c1ccccc1-c1noc(-c2ccccc2F)n1	·	·	·	2%	·	·
O=C(CCCCCn1c(=S)[nH]c2cc3c(cc2c1=O)OCO3)NCCc1ccccc1	-4%	-13	-4%	-14%	16%	-87*
CC(C)(C)S(=O)N1Cc2cn(Cc3ccccc3)c(=O)cc2[C@@H]1CCO (stereo not given in full)	5%	5	·	·	-3%	5
C=CCn1c(-c2csc(-c3ccccc3)n2)n[nH]c1=S	1%	6	·	·	-2%	1
O=C(c1cc(-c2ccc(Br)cc2)nc2ccccc12)N1CCN(c2ccccc2O)CC1	-21%	-5	5%	-2%	0%	-74*
O=C(c1ccc([N+](=O)[O-])cc1)N(Cc1cccs1)C1CCS(=O)(=O)C1 (stereo not given)	4%	31	14%	1%	-7%	-101*
Cc1cc(=O)c(C(=O)O)cn1Nc1ccc(F)cc1	-2%	17	-7%	-3%	0%	-84*
COc1ccc(C)cc1N(C(=O)CNC(=O)c1ccco1)C(C(=O)NCC1CCCO1)c1ccccc1 (stereo not given)	-1%	-10	1%	0%	1%	-3
N/C(=N\OC(=O)c1ccc(Cl)cc1Cl)c1ccccn1	3%	-1	-9%	2%	2.8µM*	2
O=C(Nc1cc(=O)[nH]c(=O)[nH]1)c1cccc(C(F)(F)F)c1	1%	12	14%	2%	-2%	2
NC(=O)c1nc2c([nH]c1=O)CCCC2	·	-6	·	·	·	15
O=C(Nc1nc2ccccc2[nH]1)c1cc(F)cc(F)c1	1%	7	?	0%	-4%	3
Oc1c(Cl)cc(Cl)cc1C1=NNC(c2ccc(Cl)cc2)C1 (stereo not given)	18%	-26	-6%	0%	1%	-1
CCCC(C)C(=O)Nc1ncc(S(=O)(=O)c2ccc([N+](=O)[O-])cc2)s1 (stereo not given)	-1%	-102*	-6%	3%	0%	-106*
O=C(N[C@H]1CC1c1ccccc1)c1ccc([N+](=O)[O-])cc1 (stereo not given in full)	-1%	1	?	-2%	-23%	37
COc1ccc(C(=O)Nc2ccc(C(=O)Nc3nccs3)cc2)cc1[N+](=O)[O-]	0%	-93*	8%	2%	5%	?
O=C(/C=C/c1ccccc1)Nc1cccc(C(=O)NC2CC2)c1	1%	-3	·	·	13µM*	1
O=C(Cn1cncn1)NCCCc1ccccc1	0%	-177*	-2%	-2%	-12%	6
O=C(NC1CCCCC1)c1cc(-c2cccs2)on1	-3%	-10	?	1%	0%	-71*
CCOc1ccc(CN2CCN(C3CCSCC3)CC2CCO)cc1 (stereo not given)	3%	-12	-2%	2%	-2%	-84*
